Results from ChEMBL document CHEMBL1961873, “Compounds: GSK PKIS; Assays: Nanosyn kinase panel” (2012).

Experiments:
[1] = molecular target: Protein kinase C gamma type (Homo sapiens) (UniProt P05129); conditions: at 1 µM;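 also: each value is an averaged percent inhibition of the enzyme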
[2] = molecular target: T1, Protein kinase C iota type (Homo sapiens) (UniProt P41743); conditions: at 0.1 µM
T1 sequence (whole entry): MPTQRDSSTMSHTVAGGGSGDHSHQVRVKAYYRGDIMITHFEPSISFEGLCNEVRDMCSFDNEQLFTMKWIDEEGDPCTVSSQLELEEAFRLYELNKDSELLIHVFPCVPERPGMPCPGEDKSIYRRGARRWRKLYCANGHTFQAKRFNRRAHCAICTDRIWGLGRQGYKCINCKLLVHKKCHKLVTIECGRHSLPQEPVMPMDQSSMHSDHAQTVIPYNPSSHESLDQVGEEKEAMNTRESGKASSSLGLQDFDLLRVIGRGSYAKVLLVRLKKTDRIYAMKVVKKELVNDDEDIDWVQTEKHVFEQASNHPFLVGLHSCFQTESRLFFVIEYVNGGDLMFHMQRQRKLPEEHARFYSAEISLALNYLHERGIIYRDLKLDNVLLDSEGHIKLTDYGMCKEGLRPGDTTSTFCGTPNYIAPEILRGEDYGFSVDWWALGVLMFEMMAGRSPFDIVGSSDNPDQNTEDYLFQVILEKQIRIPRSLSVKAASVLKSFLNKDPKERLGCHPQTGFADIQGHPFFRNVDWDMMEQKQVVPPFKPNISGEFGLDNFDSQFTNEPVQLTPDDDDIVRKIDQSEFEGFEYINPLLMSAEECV

[3] = molecular target: T1, Protein kinase C iota type (Homo sapiens); conditions: at 1 µM
[4] = molecular target: Protein kinase C theta type (Homo sapiens) (UniProt Q04759); conditions: at 0.1 µM
Protein kinase C theta type (Homo sapiens), sequence (Q04759 whole entry, looked up): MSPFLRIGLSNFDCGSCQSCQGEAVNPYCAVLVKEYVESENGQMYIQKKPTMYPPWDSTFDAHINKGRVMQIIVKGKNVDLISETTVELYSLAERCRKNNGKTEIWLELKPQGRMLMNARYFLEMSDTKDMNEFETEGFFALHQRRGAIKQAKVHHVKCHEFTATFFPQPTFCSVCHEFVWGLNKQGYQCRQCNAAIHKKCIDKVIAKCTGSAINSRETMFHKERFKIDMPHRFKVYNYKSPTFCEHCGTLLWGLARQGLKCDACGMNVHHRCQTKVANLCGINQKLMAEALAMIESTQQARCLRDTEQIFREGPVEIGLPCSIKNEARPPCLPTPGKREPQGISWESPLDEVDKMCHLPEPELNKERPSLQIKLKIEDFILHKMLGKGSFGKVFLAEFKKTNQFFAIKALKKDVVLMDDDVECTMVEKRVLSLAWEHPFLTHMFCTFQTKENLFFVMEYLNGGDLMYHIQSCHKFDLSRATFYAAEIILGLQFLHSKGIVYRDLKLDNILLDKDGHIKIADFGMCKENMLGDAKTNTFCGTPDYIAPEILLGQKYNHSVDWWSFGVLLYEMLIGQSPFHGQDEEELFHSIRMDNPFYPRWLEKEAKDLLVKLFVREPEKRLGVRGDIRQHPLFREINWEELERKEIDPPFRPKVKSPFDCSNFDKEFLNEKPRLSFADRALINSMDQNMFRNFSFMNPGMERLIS

[5] = molecular target: Protein kinase C theta type (Homo sapiens) (UniProt Q04759); conditions: at 1 µM
[6] = molecular target: Protein kinase C beta type (Homo sapiens) (UniProt P05771); conditions: at 0.1 µM
Protein kinase C beta type (Homo sapiens), sequence (P05771 2-671 limits assumed): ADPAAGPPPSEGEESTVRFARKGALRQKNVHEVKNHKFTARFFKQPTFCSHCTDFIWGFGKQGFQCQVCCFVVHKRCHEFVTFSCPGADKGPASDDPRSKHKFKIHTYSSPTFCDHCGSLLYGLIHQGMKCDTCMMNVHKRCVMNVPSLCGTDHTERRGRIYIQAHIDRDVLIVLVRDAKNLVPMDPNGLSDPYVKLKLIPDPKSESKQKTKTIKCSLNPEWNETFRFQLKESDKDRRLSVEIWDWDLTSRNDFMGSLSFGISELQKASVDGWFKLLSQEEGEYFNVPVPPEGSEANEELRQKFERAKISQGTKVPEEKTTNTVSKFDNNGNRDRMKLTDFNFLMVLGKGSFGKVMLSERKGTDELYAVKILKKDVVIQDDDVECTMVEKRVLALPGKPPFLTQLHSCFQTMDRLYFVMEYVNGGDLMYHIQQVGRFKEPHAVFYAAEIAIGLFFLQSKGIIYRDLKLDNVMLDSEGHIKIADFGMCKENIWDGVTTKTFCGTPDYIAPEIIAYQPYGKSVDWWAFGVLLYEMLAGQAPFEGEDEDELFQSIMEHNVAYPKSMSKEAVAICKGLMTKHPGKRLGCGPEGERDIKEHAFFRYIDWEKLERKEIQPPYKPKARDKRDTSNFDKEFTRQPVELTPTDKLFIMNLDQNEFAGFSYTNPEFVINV

[7] = molecular target: Protein kinase C beta type (Homo sapiens) (UniProt P05771); conditions: at 1 µM
[8] = molecular target: T2, Serine/threonine-protein kinase D1 (Homo sapiens) (UniProt Q15139); conditions: at 0.1 µM
T2 sequence (whole entry): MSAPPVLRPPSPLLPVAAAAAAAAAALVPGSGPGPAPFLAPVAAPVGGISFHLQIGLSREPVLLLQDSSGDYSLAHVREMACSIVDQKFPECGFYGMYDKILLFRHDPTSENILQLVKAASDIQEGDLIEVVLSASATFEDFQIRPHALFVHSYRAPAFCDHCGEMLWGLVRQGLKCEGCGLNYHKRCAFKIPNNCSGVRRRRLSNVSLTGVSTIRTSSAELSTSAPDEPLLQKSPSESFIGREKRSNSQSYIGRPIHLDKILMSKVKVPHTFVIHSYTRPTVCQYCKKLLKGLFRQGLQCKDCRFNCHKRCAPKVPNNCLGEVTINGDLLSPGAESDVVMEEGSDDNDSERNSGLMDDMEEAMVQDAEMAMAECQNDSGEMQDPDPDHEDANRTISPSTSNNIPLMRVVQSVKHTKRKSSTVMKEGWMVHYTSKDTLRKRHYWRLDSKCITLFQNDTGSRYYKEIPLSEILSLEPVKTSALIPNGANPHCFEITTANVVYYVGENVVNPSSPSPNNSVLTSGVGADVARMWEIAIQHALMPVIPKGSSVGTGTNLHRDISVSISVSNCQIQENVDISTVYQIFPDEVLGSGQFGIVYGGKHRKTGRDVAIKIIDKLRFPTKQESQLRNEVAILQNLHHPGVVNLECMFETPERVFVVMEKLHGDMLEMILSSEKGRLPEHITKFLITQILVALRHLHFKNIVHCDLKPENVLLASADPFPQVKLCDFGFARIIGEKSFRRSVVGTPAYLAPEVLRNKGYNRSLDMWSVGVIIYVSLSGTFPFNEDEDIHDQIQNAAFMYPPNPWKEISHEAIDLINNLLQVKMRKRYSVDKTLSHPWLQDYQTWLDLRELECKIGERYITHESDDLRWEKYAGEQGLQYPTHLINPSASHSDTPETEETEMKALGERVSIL

[9] = molecular target: T2, Serine/threonine-protein kinase D1 (Homo sapiens); conditions: at 1 µM
[10] = molecular target: T3, Serine/threonine-protein kinase D2 (Homo sapiens) (UniProt Q9BZL6); conditions: at 0.1 µM;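 also: reported percent inhibition values are means, part of the GSK PKIS kinase panel screen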
T3 sequence (whole entry): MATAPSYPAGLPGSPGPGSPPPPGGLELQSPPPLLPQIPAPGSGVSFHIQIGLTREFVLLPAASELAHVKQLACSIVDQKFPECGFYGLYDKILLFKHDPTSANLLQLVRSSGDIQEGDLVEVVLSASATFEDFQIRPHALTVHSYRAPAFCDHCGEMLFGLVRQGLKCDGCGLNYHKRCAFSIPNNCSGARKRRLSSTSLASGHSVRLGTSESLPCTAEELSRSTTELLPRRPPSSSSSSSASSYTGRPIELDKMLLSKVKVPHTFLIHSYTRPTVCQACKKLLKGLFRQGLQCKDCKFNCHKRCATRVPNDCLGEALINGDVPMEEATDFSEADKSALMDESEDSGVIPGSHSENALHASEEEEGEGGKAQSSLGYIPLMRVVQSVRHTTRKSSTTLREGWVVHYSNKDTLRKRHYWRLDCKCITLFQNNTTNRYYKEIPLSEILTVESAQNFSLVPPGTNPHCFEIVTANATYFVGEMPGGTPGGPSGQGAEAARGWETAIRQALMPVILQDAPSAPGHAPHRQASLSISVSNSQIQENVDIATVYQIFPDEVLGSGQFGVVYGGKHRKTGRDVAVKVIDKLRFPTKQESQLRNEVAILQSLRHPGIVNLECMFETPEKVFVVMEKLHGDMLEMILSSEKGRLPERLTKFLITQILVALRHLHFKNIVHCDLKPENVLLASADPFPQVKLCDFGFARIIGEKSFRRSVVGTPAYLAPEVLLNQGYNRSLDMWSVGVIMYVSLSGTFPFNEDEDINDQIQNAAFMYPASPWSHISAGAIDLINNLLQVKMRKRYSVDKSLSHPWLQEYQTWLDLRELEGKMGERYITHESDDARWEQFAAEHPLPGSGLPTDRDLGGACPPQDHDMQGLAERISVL

Row | SMILES | inhibition [1] | inhibition [2] | inhibition [3] | inhibition [4] | inhibition [5] | inhibition [6] | inhibition [7] | inhibition [8] | inhibition [9] | inhibition [10]
1 | COc1cc2ncn(-c3cc(OCc4ccccc4C(F)(F)F)c(C(=O)N(C)C)s3)c2cc1OC | 0.13% | -0.68% | -2.2% | 0.14% | -0.71% | 0.03% | 0.09% | 0.6% | 1.47% | 1.09%
2 | COc1cccc(-c2c[nH]c3c(N/N=C/c4ccncc4)ncnc23)c1 | 7.65% | 4.1% | 20.3% | 0.91% | 0.99% | 1.66% | 5.79% | 1.3% | 6.07% | 1.26%
3 | CN1CCC(n2cnc(-c3ccc(F)cc3)c2-c2ccnc(Nc3ccccc3)n2)CC1 | 33.8% | 1.53% | 1.32% | 1.16% | 4.03% | 27.4% | 66.5% | 5.32% | 39.6% | 7.44%
4 | Cc1ccc2c(-c3ccnc(Nc4ccccc4)n3)c(-c3ccc(F)cc3)nn2n1 | 2.17% | 1.43% | 3.68% | 1.21% | 1.16% | 1.79% | 12.3% | 10.1% | 70.6% | 24.6%
5 | COc1ccc(-c2nn3ncccc3c2-c2ccnc(Nc3ccc4c(c3)OCCO4)n2)cc1 | 3.96% | -0.29% | 0.67% | 0.69% | 2.58% | 1.22% | 7.32% | 3.21% | 6.6% | 2.69%
6 | CCn1c(-c2nonc2N)nc2ccccc21 | 4.67% | 1.65% | 6.6% | 1.58% | 6.38% | 0.96% | 7.2% | 2.23% | 5.47% | 2.41%
7 | CCc1nn2ncccc2c1-c1ccnc(NC2CC2)n1 | 4.3% | 0.47% | 0.64% | 0.97% | 1.63% | 1.1% | 3.32% | 2.35% | 4.56% | 2.36%
8 | COC(=O)c1sc(-n2cnc3cc(OC)c(OC)cc32)cc1OCc1ccccc1C(F)(F)F | 2.66% | 0.97% | 2.66% | 1.11% | 0.41% | 0.96% | 1.08% | 3.64% | 5.12% | 4.89%
9 | Nc1nc(-c2ccc(F)cc2)c(-c2ccc3ncccc3n2)s1 | 4.5% | 2.17% | 1.59% | 1.69% | 3.74% | 1.11% | 3.48% | 8% | 45% | 8.22%
10 | NC(=O)c1sc(-n2cnc3ccc(C(F)(F)F)cc32)cc1OCc1ccccc1Br | 3.75% | 0.8% | 0.82% | 1.63% | 2.57% | 1.28% | 1.31% | 2.72% | 3.86% | 3.59%
11 | COC(=O)Nc1nc2ccc(Oc3ccc(NC(=O)Nc4cccc(Cl)c4)cc3)cc2[nH]1 | -1.47% | 0.42% | 0.23% | 0.36% | 0.17% | 0.5% | 0.57% | 2.7% | 3.03% | 1.6%
12 | FC(F)(F)c1cccc(-c2nn3ncccc3c2-c2ccnc(Nc3ccc4c(c3)OCCO4)n2)c1 | 2.4% | -1.47% | 2.18% | 0.59% | -0.24% | 0.37% | 0.77% | 3.4% | 33.6% | 5.98%
13 | CC1=C(C(=O)Nc2cc(Cl)c3[nH]ncc3c2)C(c2ccc(C(F)(F)F)cc2)CC(=O)N1 (stereo not given) | 3.46% | 1.43% | 1.11% | 5.67% | 28.3% | 1.98% | 2.19% | 2.79% | 6.51% | 3.43%
14 | [O-][S+]1CCN(Cc2ccc(-c3ccc4ncnc(Nc5ccc(OCc6cccc(F)c6)c(Cl)c5)c4c3)o2)CC1 | 1.04% | 3.42% | 2.26% | 2.17% | 2.74% | 2.05% | 2.51% | 5.58% | 10.6% | 4.6%
15 | COc1ccc2[nH]c3c4[nH]c5ccc(OC)cc5c4c4c(c3c2c1)C(=O)NC4=O | 11.7% | 0.72% | 0.15% | 4.69% | 20.9% | 3.68% | 12.9% | 5.02% | 27% | 8.15%
16 | Cc1cccc2c1NC(=O)/C2=N\Nc1ccc(S(N)(=O)=O)cc1 | -2.77% | 1.18% | 2.53% | 0.85% | 0.4% | 2.86% | 0.46% | 2.89% | 4.31% | 2.72%
17 | NS(=O)(=O)c1ccc(Nc2ncc(-c3ccccc3)o2)cc1 | 2.49% | 2.01% | 1.3% | 1.68% | 3.14% | 0.96% | 2.07% | 3.47% | 6.2% | 2.92%
